Measured values from PubChem BioAssay (NCI).
The panel holds about 79,000 compounds, 15% with a hit somewhere; the sample as a whole holds those more often. Activity calls are given as the source filed them. Cut-off read from the data, not from the text of the source: active = growth inhibition above about 70%; inactive = the rest.

Experiment: NCI Yeast Anticancer Drug Screen. Data for the CLN2oe strain (AID 163);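 note: 0% = growth of vehicle-only control cultures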
Conditions: S. cerevisiae CLN2oe strain, stronger effect = higher value
Protocol: Growth inhibition of yeast strains with defined genetic alterations is measured as a screen for potential anti-cancer activity. Selected strains with alterations in DNA damage repair or cell cycle control were exposed to compounds and growth inhibition was measured relative to vehicle treated controls. The strain used in this assay is CLN2oe

Measured: growth inhibition

CCOC1=C/C(=N\Nc2ccc([N+](=O)[O-])cc2)CCC1
inactive: at 1.2 µM -1% | at 3.7 µM -6% | at 11.0 µM 21% | at 33.0 µM 15% | at 100.0 µM -5%

COc1cc([C@@H]2c3cc4c(cc3[C@H](OC3OC5COC(C(C)C)OC5C(O)C3O)C3COC(=O)[C@@H]32)OCO4)cc(OC)c1O (stereo not given in full)
inactive: at 1.2 µM -3% | at 3.7 µM 3% | at 11.0 µM 3% | at 33.0 µM -22% | at 100.0 µM 7%

Cc1c2cc[n+](Cc3ccc(I)cc3)cc2c(C)c2c1[nH]c1ccccc12
active: at 11.0 µM 92% | at 33.0 µM 97% | at 100.0 µM 94%
inactive: at 1.2 µM 14% | at 3.7 µM 19%

O/N=C\c1c(O)ccc2ccccc12
inactive: at 1.2 µM -6% | at 3.7 µM -6% | at 11.0 µM -5% | at 33.0 µM 3% | at 100.0 µM 28%

COc1ccc(/C=C2\NC(=S)N(/C=C3\C(=O)Oc4ccccc4C3=O)C2=O)cc1
inactive: at 1.2 µM -6% | at 3.7 µM -6% | at 11.0 µM -9% | at 33.0 µM 11% | at 100.0 µM 34%

OCC(CO)C(c1cccc2ccccc12)c1cccc2ccccc12
inactive: at 1.2 µM -2% | at 3.7 µM 28%
active: at 11.0 µM 99% | at 33.0 µM 99% | at 100.0 µM 88%

CCOC(=O)c1[nH]n(-c2ccccc2)c(=O)c1C=NC(=S)C(N)=S
active: at 100.0 µM 97%
inactive: at 1.2 µM -8% | at 3.7 µM -7% | at 11.0 µM 2% | at 33.0 µM 35%

O=[N+]([O-])c1cc[n+]([O-])cc1
inactive: at 1.2 µM -3% | at 3.7 µM -4% | at 11.0 µM -2% | at 33.0 µM 5%
active: at 100.0 µM 98%
